Results published in PubChem BioAssay AID1159580 (chemical genetic matrix, 2015).
“And” between values parts separate entries of the source, which are not always exact repeats. Identical values can stand only once. In all, about 5,500 compounds went through this assay and about 2,000 (36%) were called active. Not shown: some 18% with an inconclusive outcome. Cut-off read from the data, not from the text of the source: active = normalized growth mostly below about 0.91 (no sharp cut-off); inconclusive = no clear call, values can overlap the other calls; inactive = mostly above about 0.92. The list shows a part of the results. A structure can be active in one record and inactive in another.

Assay: chemical genetic growth profiling, strain panel (AID 1159580);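 note: tested at 20 µM; growth read once vehicle control cultures reached saturation at 30 °C; 1 = growth at the plate median or of vehicle wells; lower values mean less growth of the strain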
Settings: S. cerevisiae deletion strains, growth OD

Measured: normalized growth

CSc1ccc2c(c1)N(CCC1CCCCN1C)c1ccccc1S2 (stereo not given)
0.0522 (active) and 0.997 (inactive): locus YHR030C, strain SLT2, stronger effect = lower value
inactive: locus YAL021C, strain ccr4, stronger effect = lower value 0.939 | locus YAL030W, strain snc1, stronger effect = lower value 0.985 | locus YAL040C, strain CLN3, stronger effect = lower value 1.07 | locus YBL061C, strain skt5, stronger effect = lower value 0.963 | locus YBR023C, strain chs3, stronger effect = lower value 0.923 | locus YBR171W, strain sec66, stronger effect = lower value 1.03 | locus YBR231C, strain swc5, stronger effect = lower value 0.94 | locus YCL011C, strain gbp2, stronger effect = lower value 0.94 | locus YCL016C, strain dcc1, stronger effect = lower value 0.951 | locus YCL061C, strain MRC1 (second series), stronger effect = lower value 0.991 | locus YCL069W, strain vba3, stronger effect = lower value 1.01 | locus YCR088W, strain abp1, stronger effect = lower value 1.01 | locus YDL005C, strain med2, stronger effect = lower value 1.05 | locus YDL040C, strain nat1, stronger effect = lower value 1.01 | locus YDL185W, strain tfp1, stronger effect = lower value 1.01 | locus YDR001C, strain nth1, stronger effect = lower value 1.02 | locus YDR150W, strain NUM1, stronger effect = lower value 0.972 | locus YDR159W, strain sac3, stronger effect = lower value 0.977 | locus YDR297W, strain sur2, stronger effect = lower value 0.962 | locus YDR334W, strain swr1, stronger effect = lower value 1.04 | locus YDR335W, strain msn5, stronger effect = lower value 0.967 | locus YDR363W, strain ESC2, stronger effect = lower value 0.894 | locus YDR392W, strain spt3, stronger effect = lower value 1.12 | locus YEL003W, strain gim4, stronger effect = lower value 0.971 | locus YEL037C, strain rad23, stronger effect = lower value 1.01 | locus YEL061C, strain CIN8 (second series), stronger effect = lower value 1.02 | locus YER002W, strain NOP16, stronger effect = lower value 1.01 | locus YER016W, strain bim1, stronger effect = lower value 0.992 | locus YER110C, stronger effect = lower value 0.916 | locus YER111C, strain swi4, stronger effect = lower value 1.01 | locus YER155C, strain BEM2 (second series), stronger effect = lower value 1.05 | locus YGL078C, strain dbp3, stronger effect = lower value 1.01 | locus YGL167C, strain pmr1, stronger effect = lower value 1.01 | locus YGL173C, strain kem1, stronger effect = lower value 0.966 | locus YGL227W, strain vid30, stronger effect = lower value 1.04 | locus YGL240W, strain doc1, stronger effect = lower value 0.955 | locus YGL253W, strain hxk2, stronger effect = lower value 0.948 | locus YHR013C, strain ard1, stronger effect = lower value 1.01 | locus YHR079C, strain IRE1, stronger effect = lower value 0.979 | locus YHR142W, strain chs7, stronger effect = lower value 0.962 | locus YIL125W, strain kgd1, stronger effect = lower value 1.01 | locus YJL092W, strain hpr5, stronger effect = lower value 0.994 | locus YJL115W, strain asf1, stronger effect = lower value 1.01 | locus YJL129C, strain trk1, stronger effect = lower value 1.07 | locus YJL154C, strain vps35, stronger effect = lower value 1.03 | locus YJL164C, strain tpk1, stronger effect = lower value 0.977 | locus YJL166W, strain qcr8, stronger effect = lower value 0.97 | locus YJL187C, strain SWE1, stronger effect = lower value 0.939 | locus YJR066W, strain TOR1, stronger effect = lower value 0.937
0.194 (active) and 1.01 (inactive): locus YGR078C, strain PAC10, stronger effect = lower value
0.0681 (active) and 0.997 (inactive): locus YJL095W, strain BCK1, stronger effect = lower value
active: locus YAL013W, strain DEP1, stronger effect = lower value 0.161 and 0.864 | locus YAL026C, strain drs2, stronger effect = lower value 0.23 | locus YBR009C, strain hhf1, stronger effect = lower value 0.877 | locus YBR021W, strain FUR4, stronger effect = lower value 0.195 | locus YBR229C, strain ROT2, stronger effect = lower value 0.451 | locus YBR279W, strain paf1, stronger effect = lower value 0.924 | locus YCL029C, strain bik1, stronger effect = lower value 0.169 | locus YDL035C, strain GPR1, stronger effect = lower value 0.0738 | locus YDL074C, strain BRE1, stronger effect = lower value 0.0864 | locus YDL101C, strain DUN1, stronger effect = lower value 0.0947 | locus YDL134C, strain PPH21, stronger effect = lower value 0.0681 | locus YDL192W, strain arf1, stronger effect = lower value 0.0652 | locus YDR069C, strain doa4, stronger effect = lower value 0.891 | locus YDR101C, strain arx1, stronger effect = lower value 0.419 | locus YDR137W, strain rgp1, stronger effect = lower value 1.35 [resistant] | locus YDR162C, strain NBP2, stronger effect = lower value 0.0524 | locus YDR195W, strain ref2 1.37 [resistant] | locus YDR318W, strain mcm21, stronger effect = lower value 0.116 | locus YDR388W, stronger effect = lower value 0.0641 | locus YDR502C, strain sam2, stronger effect = lower value 0.123 | locus YEL061C, strain CIN8, stronger effect = lower value 0.196 | locus YER015W, strain faa2, stronger effect = lower value 0.842 | locus YER155C, strain BEM2, stronger effect = lower value 0.789 | locus YER167W, strain BCK2, stronger effect = lower value 0.118 | locus YFR010W, strain ubp6, stronger effect = lower value 0.781 | locus YGL086W, strain mad1, stronger effect = lower value 0.0828 | locus YGL248W, strain PDE1, stronger effect = lower value 0.0643 | locus YGR135W, strain pre9, stronger effect = lower value 0.189 | locus YGR229C, strain SMI1, stronger effect = lower value 0.06 | locus YGR252W, strain gcn5, stronger effect = lower value 0.161 | locus YHR027C, strain rpn1, stronger effect = lower value 0.844 | locus YHR079C, strain IRE1 (second series), stronger effect = lower value 0.374 | locus YHR094C, strain hxt1, stronger effect = lower value 0.304 | locus YHR129C, strain ARP1, stronger effect = lower value 0.0924 | locus YHR200W, strain rpn10, stronger effect = lower value 0.26 | locus YIL066C, strain RNR3, stronger effect = lower value 0.0646 | locus YIL073C, strain SPO22, stronger effect = lower value 0.0996 | locus YIR030C, strain dcg1, stronger effect = lower value 0.227 | locus YJL095W, strain BCK1 (second series), stronger effect = lower value 0.894 | locus YJL134W, strain LCB3, stronger effect = lower value 0.9 | locus YJL168C, strain set2, stronger effect = lower value 0.098 | locus YJL187C, strain SWE1 (second series), stronger effect = lower value 0.0709 | locus YJR043C, strain POL32, stronger effect = lower value 0.0862
